# Compound activity (PubChem)
# C diff growth: C. difficile growth inhibitors, primary screen, HTS; Clostridium difficile clinical isolate growth, OD600, 24 h; hits give low values; growth activity, negative = inhibition, % at 16 µg/mL (by protocol); actives 0.25% (n = 86,000); AID 1259249, 2017;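 active = mean growth activity at or below -80% and every replicate also at or below -80%; inconclusive = mean at or below -80% but some replicate above -80%; inactive = mean growth activity above -80%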;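 also: 0% = DMSO wells and -100% = levofloxacin 16 µg/mL wells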
# T cruzi growth-1: T. cruzi intracellular proliferation inhibitors, primary screen, cell-based, beta-gal Tulahuen parasites, NIH3T3 host, luminescence | T. cruzi beta-gal in NIH3T3, GalScreen luminescence, 90 h | AID 624255, 2012 | actives 5.9% (n = 77,000) | inhibition, % at 8.34 µM;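 active = mean inhibition above about 93%, with at least 55% of replicates each passing it, limit read from the data, passing the limit was not always enough; inconclusive = only one of those two conditions holds; inactive = neither condition holds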
# Pf Dd2 growth: P. falciparum Dd2 growth inhibitors, primary screen, SYBR Green fluorescence, single dose replicates; actives 2.3% (n = 94,000); activity change, % at 10 µM; 72 h; hits give low values; in the data active = activity change below about -80%; inconclusive = no clear call, values can overlap the other calls
# T cruzi growth-2: T. cruzi intracellular proliferation inhibitors, confirmation, cell-based, NIH3T3 host, beta-gal parasite, luminescence, cherry-pick; T. cruzi beta-gal in NIH3T3, GalScreen luminescence, 90 h; inhibition, % at 8.35 µM; actives 72% (n = 5,600); shares compounds with T cruzi growth-1; AID 651739, 2012;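 active = mean replicate inhibition above about 95% and at least 55% of replicates individually reaching it, limit read from the data; inconclusive = only one of the two criteria is met; inactive = neither criterion is met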
# T cruzi growth-3: inhibitors of intracellular T. cruzi replication, confirmation, NIH3T3 host cells, beta-gal parasites, cherry-pick, set 2; shares compounds with T cruzi growth-1; T. cruzi beta-gal in NIH3T3, GalScreen luminescence, 90 h; inhibition, % at 2.09 µM; actives 21% (n = 5,600);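 active = mean inhibition above about 95%, with at least 55% of replicates also reaching it, limit read from the data; inconclusive = meets just one of the two conditions; inactive = meets neither condition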;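 also: plate controls were neutral control median for no effect and positive control median for full effect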
# NIH3T3 tox: cytotoxicity in mouse NIH/3T3 fibroblasts, confirmation, cytotoxicity control for T. cruzi proliferation inhibitor project, cell-based, cherry-pick, single point; actives 14% (n = 5,600); shares compounds with T cruzi growth-1; cytotoxicity (signal decrease), % at 8.35 µM; NIH/3T3 viability, CellTiter-Glo ATP luminescence, 90 h;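 active = mean signal decrease across replicates above about 35% based on untreated-well scatter, with enough replicates individually passing, limit read from the data; inconclusive = no rule stated though some were filed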;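 also: 0% = median of neutral control wells and 100% = median of positive control wells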
# NIH3T3 tox 2: NIH/3T3 fibroblast cytotoxicity, confirmation, cytotoxicity control, cell-based, cherry-pick, single point, set 2 | shares compounds with T cruzi growth-1 | NIH/3T3 viability, CellTiter-Glo ATP luminescence, 90 h | inhibition, % at 24.9 µM | actives 56% (n = 5,600) | AID 651744, 2012;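 active = mean loss of cell viability signal at or above a set limit, and enough replicates individually reaching it; inconclusive = meets only the mean limit or only the replicate share; inactive = meets neither condition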;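 also: 0% = median of neutral control wells and 100% = median of positive control wells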
# Numbers without * were called inactive; u = inconclusive; x = no result shown. Compounds with a hit are over-represented: about 6.7% of the library has one in this group of screens.
SMILES,C diff growth,T cruzi growth-1,Pf Dd2 growth,T cruzi growth-2,T cruzi growth-3,NIH3T3 tox,NIH3T3 tox 2
CN(C)C(=O)C[C@H]1C[C@@H]2c3cc(NC(=O)Nc4ccccc4)ccc3O[C@@H]2[C@@H](CO)O1,-0.9,-0.7,-12.2,x,x,x,x
CC(C)C#Cc1ccc2c(c1)O[C@@H](CN(C)Cc1ccccn1)[C@@H](C)CN([C@@H](C)CO)S2(=O)=O,33.0,93.2,-43.5,x,x,x,x
CCCN(C)C[C@H]1Oc2cc(C#Cc3ccccc3OC)ccc2S(=O)(=O)N([C@@H](C)CO)C[C@H]1C,4.6,96.7*,-62.7,105.9*,80.0,7.3,104.9*
CCS(=O)(=O)N1CCC2(CC1)CN(C(=O)Nc1c(C)noc1C)[C@@H](CO)c1[nH]c3cc(OC)ccc3c12,-1.0,x,-28.9,x,x,x,x
C[C@H](CO)N1C[C@H](C)[C@H](CN(C)Cc2cccc(C(=O)O)c2)OCc2cn(nn2)CCCC1=O,x,-20.6,10.9,x,x,x,x
CN(C)CC(=O)N1[C@H](C#N)[C@@H](c2ccc(C#CC3CCCCC3)cc2)[C@@H]1CO,0.5,71.7,-16.1,x,x,x,x
COc1ccccc1C#Cc1ccc2c(c1)[C@@H]1[C@@H](CCN1C(=O)c1ccc(F)cc1)[C@@H](CO)N2,37.4,78.9,7.4,x,x,x,x
CCCNC(=O)N1C[C@H](C)[C@@H](OC)CN(C)C(=O)c2cc(NC(=O)CC)ccc2OC[C@@H]1C,x,u,24.4,-17.4,-1.8,2.6,-4.9
C[C@H](CO)N1C[C@H](C)[C@H](CN(C)Cc2ccccc2)OCCCC[C@H](C)Oc2ccc(NC(=O)Nc3cccc4ccccc34)cc2C1=O,47.2,117.2*,9.1,92.1,63.0,6.7,93.1*
COc1cccc(C(=O)Nc2ccc3c(c2)C(=O)N(C)C[C@@H](OC)[C@H](C)CN(C(=O)C2CCCC2)[C@@H](C)CO3)c1,x,74.7,x,x,x,x,x
C[C@@H]1CN([C@H](C)CO)C(=O)c2cc(NC(=O)C3CCCCC3)ccc2O[C@@H](C)CCCCO[C@H]1CN(C)Cc1ccncc1,-3.6,102.7*,-12.1,65.0,32.5,0.2,2.6
C[C@@H]1CCCCO[C@@H](CN(C)S(=O)(=O)c2ccc(F)cc2)[C@@H](C)CN([C@H](C)CO)C(=O)c2cc(NC(=O)C3CCCCC3)ccc2O1,-3.5,24.5,-67.9,x,x,x,x
COc1cccc(S(=O)(=O)N(C)C[C@H]2Oc3cc(C#CCC(C)C)ccc3S(=O)(=O)N([C@H](C)CO)C[C@H]2C)c1,13.9,u,-63.4,97.4*,115.2*,28.6,74.2*
C[C@H](CO)N1C[C@H](C)[C@H](CN(C)Cc2ccc3c(c2)OCO3)OCCCC[C@H](C)Oc2ccc(NS(=O)(=O)c3ccc(F)cc3)cc2C1=O,x,112.4*,-42.7,110.0*,48.0,7.5,58.8*
CO[C@H]1CN(C)C(=O)c2ccc(NC(=O)c3ccno3)cc2OC[C@@H](C)NC[C@@H]1C,x,42.9,48.6,x,x,x,x
C[C@@H]1CN([C@H](C)CO)S(=O)(=O)c2ccc(C#Cc3ccncc3)cc2O[C@@H]1CN(C)C(=O)C1CCC1,4.4,-69.9,-19.4,x,x,x,x
CCCNC(=O)N1CC2(C1)CN(C(=O)CC)[C@H](CO)c1c2c2ccc(OC)cc2n1C,43.1,x,-22.1,x,x,x,x
C[C@H](CO)N1C[C@H](C)[C@@H](CN(C)Cc2cccnc2)Oc2cc(Br)ccc2S1(=O)=O,-0.2,111.1*,4.4,92.5,66.9,-4.9,39.5*
C[C@@H]1CCCCO[C@@H](CN(C)CC2CCCCC2)[C@@H](C)CN([C@H](C)CO)C(=O)c2cc(N(C)C)ccc2O1,1.6,77.2,21.7,x,x,x,x
C[C@@H]1CCCCO[C@@H](CN(C)C(=O)Nc2ccccc2)[C@@H](C)CN([C@@H](C)CO)C(=O)c2cc(NC(=O)Nc3ccc(C(F)(F)F)cc3)ccc2O1,-6.9,x,u,x,x,x,x
Cc1ccc(S(=O)(=O)N(C)C[C@@H]2OCCCC[C@@H](C)Oc3ccc(NC(=O)Nc4ccccc4)cc3C(=O)N([C@H](C)CO)C[C@H]2C)cc1,16.6,109.0*,-84.8*,109.3*,108.2*,7.0,24.0
COc1ccc(NC(=O)N(C)C[C@@H]2Oc3ccc(NS(=O)(=O)c4ccc(C)cc4)cc3C(=O)N([C@H](C)CO)C[C@@H]2C)cc1,x,17.6,9.3,x,x,x,x
CC(C)CC#Cc1ccc2c(c1)O[C@@H](CN(C)S(=O)(=O)c1cccc(F)c1)[C@H](C)CN([C@@H](C)CO)S2(=O)=O,10.4,110.2*,u,u,114.6*,33.6,68.2*
CCS(=O)(=O)N1CCCCN2[C@H](CO)[C@H](c3ccc(-c4ccccc4)cc3)[C@H]2C1,-10.8,84.0,-8.6,x,x,x,x
C[C@@H]1CN([C@H](C)CO)C(=O)c2cc(NC(=O)Nc3cccc4ccccc34)ccc2O[C@@H](C)CCCCO[C@H]1CN(C)Cc1ccccc1,58.5,111.5*,u,91.7,104.5*,33.7,106.7*
SMILES,C diff growth,T cruzi growth-1,Pf Dd2 growth,T cruzi growth-2,T cruzi growth-3,NIH3T3 tox,NIH3T3 tox 2
COc1ccc2c3c(n(C)c2c1)[C@@H](CO)NCC31CN(Cc2ccc(Cl)cc2)C1,53.1,x,-56.7,x,x,x,x
O=C(C[C@H]1C=C[C@H](NS(=O)(=O)c2ccc(F)cc2)[C@H](CO)O1)NC1CCCCC1,x,4.3,16.8,x,x,x,x
COc1ccc(S(=O)(=O)N(C)C[C@@H]2Oc3ccc(NC(=O)Cn4cnnn4)cc3C(=O)N([C@@H](C)CO)C[C@H]2C)cc1,-3.2,-15.1,19.4,x,x,x,x
N#Cc1cccc(-c2ccc([C@@H]3[C@H]4CN(C(=O)Nc5ccc(F)cc5)CCCCN4[C@H]3CO)cc2)c1,48.2,83.9,4.6,x,x,x,x
C[C@@H]1CCCCO[C@H](CN(C)S(=O)(=O)c2ccc(Cl)cc2)[C@H](C)CN([C@H](C)CO)C(=O)c2cc(NC(=O)Cc3ccccc3)ccc2O1,5.0,117.0*,-74.0,109.7*,105.2*,-9.2,-7.8
O=C(CN1CCOCC1)N1CCCCN2[C@H](C1)[C@@H](c1ccc(/C=C/c3ccccc3)cc1)[C@@H]2CO,-8.1,83.0,-11.8,x,x,x,x
C[C@@H]1CN([C@H](C)CO)C(=O)c2cc(NS(=O)(=O)c3ccc(F)cc3)ccc2O[C@@H](C)CCCCO[C@H]1CN(C)S(=O)(=O)c1ccc(Cl)cc1,-1.3,u,-75.3,105.1*,113.2*,-1.0,13.0
CN(C)C(=O)c1cccc(-c2ccc3c(c2)[C@@H]2[C@@H](CCN2C(=O)Cc2ccccn2)[C@@H](CO)N3C)c1,6.2,26.8,-20.4,x,x,x,x
O=C(C[C@H]1CC[C@@H]2[C@H](COC[C@@H](O)CN2S(=O)(=O)c2ccc(Cl)cc2)O1)NCc1ccncn1,6.8,-59.6,-15.5,x,x,x,x
COc1ccc(S(=O)(=O)N(C)C[C@@H]2Oc3cc(C#CC4CC4)ccc3S(=O)(=O)N([C@@H](C)CO)C[C@H]2C)cc1,8.6,112.0*,-76.0,102.2*,77.5,53.2*,40.2*
